Data published in PubChem BioAssay AID1671190 (National Center for Advancing Translational Sciences (NCATS), 2021).
Hit rate of the full screen: of about 580,000 compounds, about 6,100 (1.1%) were called active. Roughly 15% stayed inconclusive and do not appear here. Only a selection was taken, and actives are over-represented in it overall. Values without a mark were called inactive. Calls come from the whole dose curve; as a rule, active = well fitted inhibition curve with a large enough effect; inconclusive = small, poorly fitted or top-dose-only effect, or another doubt; inactive = no such curve, though single readings can be large or run the other way.
% is set by controls: 0 for no effect and ±100 for the full control effect; potency is the fitted concentration of half-maximal effect.

These compounds were tested against Polyunsaturated fatty acid lipoxygenase ALOX12 (Homo sapiens) (UniProt P18054) (assay: Primary qHTS assay for inhibitors of human arachidonate 12S-lipoxygenase (ALOX12): Round 2). Details: purified 12hLO, xylenol orange hydroperoxide absorbance; series mostly up to 108 µM; activity change, negative = inhibition: at the top concentration.
Sequence of Polyunsaturated fatty acid lipoxygenase ALOX12 (Homo sapiens) (P18054 whole entry, looked up): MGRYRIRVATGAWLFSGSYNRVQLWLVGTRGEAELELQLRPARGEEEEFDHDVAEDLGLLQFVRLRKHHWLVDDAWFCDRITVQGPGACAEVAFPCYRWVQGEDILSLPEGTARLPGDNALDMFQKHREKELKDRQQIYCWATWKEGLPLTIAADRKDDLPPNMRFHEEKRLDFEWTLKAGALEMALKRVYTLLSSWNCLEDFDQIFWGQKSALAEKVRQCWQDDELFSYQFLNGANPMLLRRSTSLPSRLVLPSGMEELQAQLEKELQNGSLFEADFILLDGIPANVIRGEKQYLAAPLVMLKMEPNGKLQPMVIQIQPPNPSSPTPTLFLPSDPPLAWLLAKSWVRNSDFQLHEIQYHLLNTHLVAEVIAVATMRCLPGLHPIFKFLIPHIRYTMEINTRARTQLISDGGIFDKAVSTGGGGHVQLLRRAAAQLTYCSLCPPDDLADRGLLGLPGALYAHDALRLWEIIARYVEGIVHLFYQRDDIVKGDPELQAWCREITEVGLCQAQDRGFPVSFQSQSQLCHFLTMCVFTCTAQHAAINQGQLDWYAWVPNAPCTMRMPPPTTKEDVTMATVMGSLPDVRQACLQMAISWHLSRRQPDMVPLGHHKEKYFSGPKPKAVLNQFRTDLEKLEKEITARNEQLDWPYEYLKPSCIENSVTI
Procedure, shortened: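 Hydroperoxide product was detected by ferrous iron/xylenol orange as the 573 to 405 nm absorbance ratio. Arachidonic acid at 40 uM (final) was turned over for 30 min at room temperature by 150 nM human 12hLO, pH 7.0 Hepes buffer, after 15 min compound preincubation.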
For Fc1ccccc1-c1n[nH]c2c1CN(Cc1cccc3c1OCO3)CC2, the “activity change, negative = inhibition” value was -12.2%.
In the case of CC(C)NC(=S)NN=C1CCCCCCCCCCC1, the Potency is reported as 35.5 µM (active).
With Oc1ccccc1CN1C[C@H](O)C[C@H]1c1nc(Cc2ccc(F)cc2Cl)no1 the “activity change, negative = inhibition” value was -13.1% [at 176 µM].
For CC(Sc1nc2cc(S(=O)(=O)N3CCCCC3)ccc2o1)C(=O)N1CCc2ccccc21 (stereo not given), the “activity change, negative = inhibition” value was 5.52%.
In the case of Cc1nc(-c2cccnc2)sc1CCNS(=O)(=O)c1cccs1, the “activity change, negative = inhibition” value is reported as -2.94%.
In the case of COc1ccc(C2=CC(c3ccccc3Cl)n3nc(-c4ccc(Cl)cc4)nc3N2)cc1 (stereo not given), the Potency is reported as 5.01 µM (active).
In the case of Cc1cccnc1NC(=O)c1ccc2nc(C)c(C)nc2c1, the “activity change, negative = inhibition” value is reported as 14.6%.
For N#Cc1ccc(C(C(=O)NCc2ccccc2)n2c(=O)c(-c3ccco3)nc3ccccc32)cc1 (stereo not given), the Potency was 17.8 µM (active).
With CCn1nc(C(=O)Nc2ccccn2)c2ccccc2c1=O the “activity change, negative = inhibition” value was -0.227%.
With COc1ccc(/C=C2/S/C(=N/N=C3\CC4CCC3(C)C4(C)C)NC2=O)cc1 (stereo not given) the “activity change, negative = inhibition” value was 12.3%.
For CCc1nnc(NC(=O)C2CC(=O)N(c3ccc4c(c3)OCCO4)C2)s1 (stereo not given), the “activity change, negative = inhibition” value was 6.52%.
With O=C(CC(NC(=O)c1ccccc1)c1ccccc1)NC12CC3CC(CC(C3)C1)C2 (stereo not given) the “activity change, negative = inhibition” value was 56.1%.
With Cc1ccc(C(NC(=O)C2CCN(CCOc3ccc(Cl)cc3Cl)CC2)c2ccccn2)cc1 (stereo not given) the Potency was 56.2 µM (active).
With COc1ccc(NC(=O)c2ccc(Br)o2)cc1NC(=O)c1ccccc1C the “activity change, negative = inhibition” value was -25.8%.
Cc1cccc(NC(=S)NCCc2ccc(F)cc2)c1C was tested, and the Potency was 39.8 µM (active).
CCCNC(=O)N1CCC(N(C)C2CCOCC2)CC1 was tested, and the “activity change, negative = inhibition” value was 63.3%.
In the case of Fc1ccc(N/N=C/c2cccc(/C=N/Nc3ccc(F)cc3F)c2)c(F)c1, the “activity change, negative = inhibition” value is reported as 58.7%.
In the case of COc1cccc(-c2nc3nc(C)cc(C)n3c2NC2CCCCC2)c1, the “activity change, negative = inhibition” value is reported as -25%.
In the case of CCN(Cc1nc(-c2ccc(OC)c(OC)c2)no1)C(=O)Nc1cccc2ccccc12, the “activity change, negative = inhibition” value is reported as 6.76%.
For COc1ccc(C(=O)/C(C#N)=C\c2ccccc2OC(F)F)cc1, the “activity change, negative = inhibition” value was -60.9%.
CC(C)c1nnc(CN2CCOc3c(O)cc(-c4cccc(Cl)c4)cc3C2)o1 was tested, and the “activity change, negative = inhibition” value was 4.28%.
With Fc1ccc(Nc2nc(SCc3ccccc3Cl)nc3ccccc23)cc1 the “activity change, negative = inhibition” value was -21.5%.
In the case of Cc1ccc(C2C3=C(CC(C)(C)CC3=O)Nc3nc(SCCC(C)C)[nH]c(=O)c32)s1 (stereo not given), the “activity change, negative = inhibition” value is reported as 30.9%.
With O=C(NN=Cc1ccco1)C(=O)Nc1ccc(Cl)c([N+](=O)[O-])c1 the “activity change, negative = inhibition” value was 20.7%.
CC(C)Oc1ccc(C(=O)NC(C)(C)CO)cc1 was tested, and the “activity change, negative = inhibition” value was -27.6%.
CN(Cc1cccs1)C(=O)C1CCC1 was tested, and the “activity change, negative = inhibition” value was 6.4%.
In the case of Cc1ccc(-c2nn(-c3ccccc3)cc2/C=C2\SC(=S)N(CCCCCC(=O)O)C2=O)o1, the Potency is reported as 31.6 µM (active).
For Cc1ccc(NC(=O)CN(C)C(=O)c2nn(-c3ccccc3)c3c2CCC3)cc1, the “activity change, negative = inhibition” value was 20.1%.
With O=C(NCc1ccccn1)C1CCN(C(=O)c2ccc(C(F)(F)F)cc2)CC1 the “activity change, negative = inhibition” value was -3.02%.
In the case of O=C(CSc1nc2ccccc2nc1N1CCCCC1)Nc1cccc(Br)c1, the “activity change, negative = inhibition” value is reported as 56.1%.
Cn1nc(C(C)(C)C)cc1NC(=O)c1cccc(F)c1 was tested, and the “activity change, negative = inhibition” value was -45%.
For COCCNC(=S)Nc1cc(S(=O)(=O)N2CCOCC2)ccc1N1CCCCC1, the Potency was 31.6 µM (active).
With Cc1ccc(S(=O)(=O)N(CC(=O)Nc2cccnc2)c2ccc(Br)cc2)cc1 the Potency was 22.4 µM (active).
COc1ccc(C(=O)/C=C/c2cccc(OC(=O)C3CC3)c2)cc1 was tested, and the “activity change, negative = inhibition” value was -0.582%.
In the case of CC1(C)CC(=O)C/C(=N/NC(=O)c2ccc(NC(=O)C3CC3)cc2)C1, the “activity change, negative = inhibition” value is reported as -1.6%.
In the case of OC1CC([C@@H](Cc2ccccn2)NC2CCC3(CCNCC3)CC2)C1 (stereo not given in full), the “activity change, negative = inhibition” value is reported as -5.73%.
For COc1ccc(C(=O)NC(=S)NNC(=O)CCc2ccccc2)cc1, the Potency was 12.6 µM (active).
COC(=O)c1c(NC(=O)CCCOc2ccccc2)sc2c1CCC(C)C2 (stereo not given) was tested, and the “activity change, negative = inhibition” value was 0%.
With CC(=O)OCC1(COC(C)=O)COCC(COC(C)=O)(COC(C)=O)C1=O the Potency was “inactive”.
In the case of Cc1ccc(C(=O)Nc2cnc3ccccc3c2)cc1[N+](=O)[O-], the “activity change, negative = inhibition” value is reported as 12.7%.
In the case of N#Cc1c(-c2ccc(F)cc2)cc(C2CC2)nc1SCC(=O)c1cccs1, the “activity change, negative = inhibition” value is reported as -10.2%.
In the case of CCN1C(=O)[C@H]2[C@@H](c3ccc(-c4ccc(F)cc4)cc3)N[C@@](Cc3ccccc3)(C(=O)OC)[C@H]2C1=O, the “activity change, negative = inhibition” value is reported as -4.83%.
For C[C@H]1CN(C(=O)Nc2ccc(F)cc2)C[C@@H]1c1nc(-c2ccccc2)no1, the “activity change, negative = inhibition” value was -4.94%.
For CCOC(=O)c1c(S(=O)(=O)N2CCCC2)nn(C)c1C, the Potency was 14.1 µM (active).
With O=C(Nc1cccnc1)[C@@H]1C[C@@H](c2ccc(F)cc2)N([S+](=O)([O-])c2ccccc2)C1 the “activity change, negative = inhibition” value was 10.5% [at 176 µM].
O=C(CSc1nc2ccc(NC(=O)c3ccc(F)cc3)cc2s1)NC1CCCCC1 was tested, and the Potency was 3.98 µM (active).
For COc1ccc(C2Cn3cnc(-c4nc(-c5ccc(OC)cc5OC)no4)c3CO2)cc1 (stereo not given), the “activity change, negative = inhibition” value was 0.752%.
In the case of COc1cc(/C=C/C(N)=O)cc(OC)c1OC, the “activity change, negative = inhibition” value is reported as 10.5%.
In the case of Cc1ccccc1S(=O)(=O)N1CCCC(CCC(=O)NCC2CCCCC2)C1 (stereo not given), the “activity change, negative = inhibition” value is reported as 16.3%.
In the case of O[C@@H]1C[C@H](c2ccccc2)N(Cc2cccs2)C[C@H]1n1cc(C2CC2)nn1, the “activity change, negative = inhibition” value is reported as 0%.
For O=C(/C=C/c1cc2cc(Cl)ccc2o1)NC1CCCC1, the “activity change, negative = inhibition” value was -6.52%.
COc1ccccc1-c1cnc(Nc2ccncc2)c2c1CCO2 was tested, and the activity change, negative = inhibition was 13.2% [at 176 µM].
With O=C(c1cccc(F)c1)N1CCN(c2ccc([N+](=O)[O-])c3cccnc23)CC1 the Potency was 39.8 µM (active).
S=C(Cc1ccccc1)SC/C=C/c1ccccc1 was tested, and the “activity change, negative = inhibition” value was 12.7%.
In the case of Cc1ccc(NC(=O)c2oc(=O)c3ccccc3c2-c2ccccc2)c(C)c1, the “activity change, negative = inhibition” value is reported as -8.51%.
In the case of CC(C)CC(N=C1NC(C)(C)Cc2ccccc21)C(=O)O (stereo not given), the “activity change, negative = inhibition” value is reported as 26.9%.
CC(OC(=O)c1cc2cc(F)ccc2s1)C(=O)N1CCNC1=O (stereo not given) was tested, and the “activity change, negative = inhibition” value was -13.9%.
For CC1(C)[C@H]2CC[C@@H](CNC(=O)c3ccccc3F)[C@@H]1C2, the “activity change, negative = inhibition” value was 28% [at 176 µM].
For CCOc1ccc(-n2c(N)c(C(=O)NCC3CCCO3)sc2=S)cc1 (stereo not given), the “activity change, negative = inhibition” value was -25.8%.
C[C@]12CCC3=C4CCC(=O)C=C4CC[C@@H]3[C@H]1CC[C@@]2(O)CC#N was tested, and the Potency was 19.3 µM (active).
For CC(C)CNC(=S)NNC(=O)c1nn(C)cc1Cl, the “activity change, negative = inhibition” value was -17.6%.
In the case of Cc1ccccc1N1CCCN(Cc2ccccc2OCCO)CC1, the “activity change, negative = inhibition” value is reported as 29.5%.
For O=C(c1ccc(F)cc1)N1CCCC(c2nn(-c3cccc(Cl)c3)c(=O)[nH]2)C1 (stereo not given), the “activity change, negative = inhibition” value was 5.72%.
For CCCNC(=O)c1ccc(NC(=O)CCc2ccccc2)cc1, the “activity change, negative = inhibition” value was -1.02%.
With COc1ccc2cc(C(=O)C3CCCN(C(=O)c4sc(C)nc4C)C3)ccc2c1 (stereo not given) the “activity change, negative = inhibition” value was -0.7%.
